# In PubChem BioAssay (NCI):
# This is part of a sample that, as a whole, favours compounds with a hit. Of some 83,000 tested, about 20% had one in any assay.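 In brief: 96-well plates, 48 h treatment, single concentration, percent growth endpoint.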 Unmarked numbers belong to inactive results. Activity calls are given as the source filed them. How the source made its calls: active means growth percent below 10; inactive means the rest.
# Assays:
# Experiment in all cases: NCI-60 one-dose screen, 48 h (100 = growth as untreated, 0 = no growth, -100 = all killed)
# Conditions in all cases: 10 µM unless noted
# [1] = tested on: T-47D breast
# [2] = tested on: BT-549 breast
# [3] = tested on: MDA-MB-435 melanoma
# [4] = tested on: SW-620 colon
# [5] = tested on: MCF7 breast
# [6] = tested on: HCT-116 colon
# [7] = tested on: HCC-2998 colon
# [8] = tested on: KM12 colon
# [9] = tested on: MDA-MB-468 breast
Compound,growth [1],growth [2],growth [3],growth [4],growth [5],growth [6],growth [7],growth [8],growth [9]
CCCCc1c(Nn2cnnn2)no[n+]1[O-],51.5%,49.4%,46.5%,57.6%,24.5%,38.2%,78.8%,61.7%,49.3%
CCOC(=O)C(N=Nc1ccc(S(=O)(=O)N=C(N)N)cc1)C(C)=O (configuration not stated),105%,113%,105%,102%,97.9%,109%,120%,103%,
COc1cc2oc(-c3cccc(NC(=O)[C@H](Cc4ccccc4)NC(=O)OC(C)(C)C)c3)cc(=O)c2c(OC)c1OC,38.7%,28.7%,61.9%,43.3%,22.1%,15.1%,69.6%,19.5%,41.8%
CCC(C)(C)c1ccc(OCCCCCCN2CCN(c3ccncc3)CC2)cc1,-44.4% (active),-44.2% (active),-0.134% (active),-62% (active),-58.1% (active),-69.3% (active),-74.1% (active),7.93% (active),
O=C(COc1ccc(NC(=O)Nc2ccccc2)cc1)N=Nc1c(O)[nH]c2ccc([N+](=O)[O-])cc12,-43.7% (active),-42.6% (active),-18.3% (active),4.08% (active),-2.45% (active),-55.9% (active),-47.9% (active),-62% (active),
CCCSc1nc(NCCc2c[nH]c3ccccc23)c(C#N)c(-c2ccc(OC)cc2)n1,15.3%,83.2%,62.5%,42.5%,7.41% (active),20.8%,48%,37.1%,
Clc1cccc(-c2ccc(OCCCN3CCN(c4ccncc4)CC3)cc2)c1,-37.5% (active),20.4%,-51.6% (active),-66.2% (active),-61.4% (active),-76.7% (active),-91.5% (active),-43.8% (active),
O=C(Cn1nc(-c2ccccc2)ccc1=O)N/N=C/c1ccc(N2CCOCC2)cc1,69.4%,121%,97.6%,102%,83.8%,103%,113%,102%,104%
COc1cc(NC(=O)c2cccc(C3CCc4c(cc(OC)c(OC)c4OC)O3)c2)cc(OC)c1OC (configuration not stated),14.5%,-6.89% (active),2.46% (active),46.1%,3.71% (active),8.03% (active),64.8%,0.726% (active),29.3%
COc1ccc2[nH]cc(-c3cc(N)n4nc(-c5cn(C)c6ccccc56)cc4n3)c2c1,-73.3% (active),-75.2% (active),-81% (active),-46.1% (active),-82.2% (active),-85.9% (active),-81.3% (active),-69.9% (active),-80.1% (active)
CCCSc1nc(NCCc2c[nH]c3ccccc23)c(C#N)c(-c2ccc(F)cc2)n1,26.4%,64.5%,72.9%,55.7%,35.3%,22.6%,44.4%,31.3%,44.4%
NS(=O)(=O)c1ccc(N=Nc2c(O)n(CC(=O)Nc3ccccc3)c3ccccc23)cc1,60.8%,25.5%,9.55% (active),-17.4% (active),14.9%,-45.3% (active),12.9%,13.9%,36.5%
CCN(CC)c1ccc(/C=N/Nc2nc(-c3ccc(Br)cc3)cs2)c(O)c1,80.9%,37.4%,64.5%,10.5%,18.7%,18.3%,100%,86.3%,69%
CN(C)c1nc(NCCNS(=O)(=O)c2ccc(C(=O)/C=C/c3ccc(Cl)cc3)cc2)nc(Nc2ccc(F)cc2)n1,-10% (active),-66.9% (active),-87.8% (active),-95.1% (active),-77.1% (active),-91.4% (active),-91.6% (active),-83.6% (active),-25.9% (active)
N/C(=N\c1nc2ccccc2s1)NC(=O)Nc1ccc(Cl)cc1Cl,-10.7% (active),-17.6% (active),-97.3% (active),-67.9% (active),-4.93% (active),-79.6% (active),-25.4% (active),-64.4% (active),-48.6% (active)
COc1cc2c3c(n(CCCN4CCC[C@@H]4CO)c(=O)c2cc1OC)-c1cc2c(cc1C3=O)OCO2,49.3%,34.9%,-86.8% (active),-77.8% (active),-84.9% (active),-59.1% (active),-99.4% (active),-98.2% (active),-92.4% (active)
CCN(CC)c1ccnc(CNCCSC(c2ccccc2)(c2ccccc2)c2ccc(OC)cc2)c1,-15.8% (active),-25.4% (active),-63.8% (active),-66.6% (active),-50.8% (active),-78.6% (active),-80.5% (active),-49.8% (active),-64.1% (active)
O=C(CN1C(=O)/C(=C/c2ccccc2Cl)SC1=S)N1CCOCC1,70.9%,119%,91.3%,38.6%,49.6%,61.1%,124%,101%,-2.81% (active)
COC(=O)/C=C/c1cccc2c1C(=O)NC(C)(c1cc3cc4ccccc4cc3oc1=O)N2 (configuration not stated),71.8%,45.2%,76.1%,54.3%,47.2%,44.5%,68.5%,53.7%,41%
COc1cc2oc(-c3cccc(C(=O)Nc4ccc(Cl)cc4)c3)cc(=O)c2c(OCCNC(=O)[C@@H](N)CCC(=O)O)c1OC,73.7%,84.5%,88.6%,106%,61%,58.7%,115%,93.2%,74.5%
COc1cc(OC)c2c3nc4cc(C)c(C)cc4nc3n(CCN(C)C)c2c1,60.7%,78.9%,87.8%,35.3%,-17.2% (active),39.5%,77.1%,84.7%,65.6%
O=C(c1ccccc1)c1ccc2nc(-c3cccc(Cl)c3)[nH]c2c1,98.6%,105%,106%,108%,105%,103%,110%,108%,105%
C=C1CCC2C3(C)COC(c4ccco4)OC3CCC2(C)C1CC(Sc1ccccc1)C1=CCOC1=O (configuration not stated),77.3%,5.74% (active),54.1%,34.8%,23.1%,12%,57%,71.9%,17%
COC(=O)/C=C/c1cccc2c1C(=O)NC(C)(c1cc3ccccc3oc1=O)N2 (configuration not stated),51.4%,58.2%,78.2%,72.2%,82.2%,44.6%,74.4%,68.8%,64.7%
O=C(COc1ccc(NC(=O)Nc2ccc(Cl)c(Cl)c2)cc1)N=Nc1c(O)[nH]c2ccc(Cl)cc12,-13% (active),-71.7% (active),-61.4% (active),-46.9% (active),3.54% (active),-53.5% (active),-51.4% (active),-87.9% (active),-51% (active)
C=C1CCC2C3(C)COC(c4ccccc4)OC3CCC2(C)C1CC(Sc1ccccc1)C1=CCOC1=O (configuration not stated),33.1%,-19% (active),45.8%,14.8%,17%,4.36% (active),36.8%,47.5%,27.3%
COc1ccc(-c2nc3ccc(C(=O)NN4C(=O)c5ccc([N+](=O)[O-])cc5C4=O)cc3[nH]2)cc1,97%,105%,98.3%,101%,83%,102%,108%,101%,89.7%
Cc1ccc(S(=O)(=O)c2nc(S(=O)(=O)c3ccc(C)cc3)c(N3CCC(O)CC3)s2)cc1,60.1%,49.5%,16.8%,44.7%,43.4%,53.7%,90.6%,72.6%,-20.7% (active)
